Records with an inconclusive call do not appear. Active and inactive are the calls of the source. The call rests on the fitted dose curve.
experiment: Primary qHTS to identify inhibitors of SARS-CoV-2 cell entry (AID 1645846); conditions: SARS-CoV-2 pseudovirus cell entry assay, luminescence; activity change, negative = inhibition: at 57.1 µM (top of the series) unless noted; further: nearly all actives have a fitted effect of over 45% in size
Outline: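 HEK293 cells stably expressing human ACE2, pre-treated 1 h with compound, then infected with MLV particles pseudotyped with Wuhan-Hu-1 spike (C-terminal 19-aa truncation). Luciferase luminescence after 48 h at 37 °C, normalised to spike PP and bald PP.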
Potency means the concentration at half of the fitted maximal effect.

SMILES	Potency	activity change, negative = inhibition
CCn1c(=O)c(-c2ccc(-c3cncc(C)n3)cc2Cl)cc2cnc(NCCC3CCN(C)CC3)nc21	3.16 µM (active)	–
Cc1cc(CS(=O)(=O)c2ccccc2)cc(OCc2ccc(CN3CCC[C@@H]3CO)cc2)c1	12.6 µM (active)	–
C[C@H](NC(=O)[C@H]1NCC[C@@H]1O)c1ccc(-c2noc(CCC3CCCC3)n2)cc1	–	-92.1%
CNC(=O)Cn1cc(-c2ccc3c(c2)C(F)CC32NC(=O)N(CC(=O)N(Cc3ccc(F)cc3)C(C)C(F)(F)F)C2=O)cn1 (stereo not drawn)	–	-52.5%
C[C@@H](Oc1ccc2[nH]nc(/C=C/c3cnn(CCO)c3)c2c1)c1c(Cl)cncc1Cl	–	-97.5%
CN(Cc1ccc(/C=C/C(=O)NO)cc1)CC12CC3CC(CC(C3)C1)C2	5.01 µM (active)	–
CNC(=O)CCc1cc(-c2ccc(-c3ccc(C(F)(F)F)cc3)cc2)n(-c2ccc(N3CCNCC3)cc2)n1	–	-95.7%
N#Cc1cc2cc(CN3CCC(Nc4ncnc5sc(CC(F)(F)F)cc45)CC3)c(O)cc2n1Cc1cn[nH]c1	17.8 µM (active)	–
NS(=O)(=O)NCCNc1nonc1C(=Nc1ccc(F)c(Br)c1)NO	–	-14.4%
C=CC(=O)N1CC/C(=C\c2ccc(F)c([N+](=O)[O-])c2)C(=O)/C(=C/c2ccc(F)c([N+](=O)[O-])c2)C1	0.891 µM (active)	–
COc1cc(C(=O)NC2CCN(C)CC2)c(F)cc1Nc1ncc2c(n1)N(C1CCCC1)CC(F)(F)C(=O)N2C	–	-99.3%
FC(F)(F)c1ccc(CNc2ccc(Cc3c[nH]c4ncccc34)cn2)cc1	20 µM (active)	–
Cc1c(O)cccc1C(=O)NC(CSc1ccccc1)C(O)CN1CC2CCCCC2CC1C(=O)NC(C)(C)C (stereo not drawn)	31.6 µM (active)	–

From PubChem BioAssay (NCATS)
